According to PubChem BioAssay (NCI):
This is part of a sample that, as a whole, favours compounds with a hit. Of some 83,000 tested, about 20% had one in any assay.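 Note: values are percent growth. 100 is the growth of untreated cells, values between 100 and 0 indicate rising inhibition; between -100 and 0 indicates cell death.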 Calls of active or inactive are those of the source. Rule for the calls: active = growth percent below 10; inactive = the rest.

Key:
Test in all cases: NCI-60 one-dose screen, 48 h (100 = growth as untreated, 0 = no growth, -100 = all killed)
SR leukemia = conditions: 10 µM unless noted
RPMI-8226 leukemia = tested on: RPMI-8226 leukemia
OVCAR-8 ovarian = tested on: OVCAR-8 ovarian
OVCAR-4 ovarian = tested on: OVCAR-4 ovarian
SK-OV-3 ovarian = tested on: SK-OV-3 ovarian
IGROV1 ovarian = tested on: IGROV1 ovarian
OVCAR-3 ovarian = tested on: OVCAR-3 ovarian
HS 578T breast = tested on: HS 578T breast
NCI/ADR-RES ovarian = tested on: NCI/ADR-RES ovarian
OVCAR-5 ovarian = tested on: OVCAR-5 ovarian

Measured: growth

OC1CCC(Cn2c(C(F)(F)F)cc3c(Cl)ncnc32)CC1 (configuration not stated)
active: SR leukemia -58.9% | OVCAR-8 ovarian; 10 µM unless noted -4.04% | OVCAR-4 ovarian; 10 µM unless noted -19.9% | IGROV1 ovarian; 10 µM unless noted -85.7% | OVCAR-3 ovarian; 10 µM unless noted -25.1% | HS 578T breast; 10 µM unless noted -35.7%
inactive: RPMI-8226 leukemia; 10 µM unless noted 84.9% | SK-OV-3 ovarian; 10 µM unless noted 57.7% | NCI/ADR-RES ovarian; 10 µM unless noted 51.8%

CCCCN1C(=O)/C(=C\C(=O)c2cc3ccccc3oc2=O)c2ccccc21
active: SR leukemia -2.51%
inactive: RPMI-8226 leukemia; 10 µM unless noted 23.7% | OVCAR-8 ovarian; 10 µM unless noted 67.3% | OVCAR-4 ovarian; 10 µM unless noted 83.9% | SK-OV-3 ovarian; 10 µM unless noted 110% | IGROV1 ovarian; 10 µM unless noted 70.2% | OVCAR-3 ovarian; 10 µM unless noted 34.3% | HS 578T breast; 10 µM unless noted 75.6% | NCI/ADR-RES ovarian; 10 µM unless noted 67.5%

Cc1cc(N=C(N)c2ccccc2)ccc1OCCCCCCCCn1ccnc1
inactive: OVCAR-4 ovarian; 10 µM unless noted 37.5% | SK-OV-3 ovarian; 10 µM unless noted 16.7% | HS 578T breast; 10 µM unless noted 13.6%
active: SR leukemia 0.698% | OVCAR-5 ovarian; 10 µM unless noted 1.47% | IGROV1 ovarian; 10 µM unless noted 6.54%

NC(=Nc1ccc(OCCCCCCCCn2cnnn2)cc1)c1ccccc1
inactive: SR leukemia 14.6% | RPMI-8226 leukemia; 10 µM unless noted 29.5% | OVCAR-5 ovarian; 10 µM unless noted 23.1% | OVCAR-4 ovarian; 10 µM unless noted 56% | SK-OV-3 ovarian; 10 µM unless noted 35.3% | IGROV1 ovarian; 10 µM unless noted 24.4% | HS 578T breast; 10 µM unless noted 22%

CC/C(=C(\c1ccc(O)cc1)c1ccc(OCCN(C)C(=O)CCOCCNC(=O)c2ccc3c(c2)CN([C@@H]2CCC(=O)NC2=O)C3=O)cc1)c1ccccc1
inactive: RPMI-8226 leukemia; 1 µM 99.1% | RPMI-8226 leukemia; 10 µM 93.9% | OVCAR-8 ovarian; 1 µM 103% | OVCAR-8 ovarian; 10 µM 77.6% | OVCAR-5 ovarian; 1 µM 93.4% | OVCAR-5 ovarian; 10 µM 79.5% | OVCAR-4 ovarian; 1 µM 109% | OVCAR-4 ovarian; 10 µM 96.1% | SK-OV-3 ovarian; 1 µM 82.7% | SK-OV-3 ovarian; 10 µM 87.9% | IGROV1 ovarian; 1 µM 70.4% | IGROV1 ovarian; 10 µM 53.6% | OVCAR-3 ovarian; 1 µM 93.7% | OVCAR-3 ovarian; 10 µM 105% | HS 578T breast; 1 µM 75.9% | HS 578T breast; 10 µM 69.3% | NCI/ADR-RES ovarian; 1 µM 106% | NCI/ADR-RES ovarian; 10 µM 102%

COc1ccc([C@H]2C(C(=O)c3ccc(Cl)cc3)C3(N[C@@H]2c2ccccc2)C(=O)Nc2ccccc23)cc1 (some centres not stated)
inactive: RPMI-8226 leukemia; 10 µM unless noted 10.4% | OVCAR-8 ovarian; 10 µM unless noted 32.7% | OVCAR-5 ovarian; 10 µM unless noted 50.5% | OVCAR-4 ovarian; 10 µM unless noted 31.1% | SK-OV-3 ovarian; 10 µM unless noted 72.5% | IGROV1 ovarian; 10 µM unless noted 35.6% | OVCAR-3 ovarian; 10 µM unless noted 27.4% | HS 578T breast; 10 µM unless noted 53.7% | NCI/ADR-RES ovarian; 10 µM unless noted 12.2%

O=C(OCCOCCO)N(c1cccc(Br)c1)c1nc(SCCN2CCOCC2)nc2c1cnn2CC(Cl)c1ccc(Br)cc1 (configuration not stated)
active: SR leukemia -27.8% | RPMI-8226 leukemia; 10 µM unless noted -25.7% | HS 578T breast; 10 µM unless noted -2.13%
inactive: OVCAR-8 ovarian; 10 µM unless noted 19.6% | OVCAR-4 ovarian; 10 µM unless noted 23.5% | SK-OV-3 ovarian; 10 µM unless noted 25.3% | IGROV1 ovarian; 10 µM unless noted 31.8% | OVCAR-3 ovarian; 10 µM unless noted 20% | NCI/ADR-RES ovarian; 10 µM unless noted 12.3%

COc1cc2cc(C(=O)N3C[C@@H](CCl)c4c3cc(OC(=O)N(CCC(=O)N3CCN(C)CC3)[C@H]3CCSSC3)c3ccccc43)[nH]c2c(OC)c1OC
active: SR leukemia -22.9% | RPMI-8226 leukemia; 10 µM unless noted -5.04% | OVCAR-8 ovarian; 10 µM unless noted -49.8% | OVCAR-4 ovarian; 10 µM unless noted -11.9% | IGROV1 ovarian; 10 µM unless noted -16.7% | OVCAR-3 ovarian; 10 µM unless noted -55.8% | HS 578T breast; 10 µM unless noted -14.1% | NCI/ADR-RES ovarian; 10 µM unless noted -55.3%
inactive: SK-OV-3 ovarian; 10 µM unless noted 10.8%

O=C(Cc1c(-c2ccccc2[N+](=O)[O-])n(-c2ncnc3c2c(-c2ccccc2)c(-c2ccccc2)n3Cc2ccccc2)[nH]c1=O)c1ccc(Cl)c(Cl)c1
active: RPMI-8226 leukemia; 10 µM unless noted -3.03%
inactive: SR leukemia 14.2% | OVCAR-8 ovarian; 10 µM unless noted 25.5% | OVCAR-4 ovarian; 10 µM unless noted 19.2% | SK-OV-3 ovarian; 10 µM unless noted 39.3% | IGROV1 ovarian; 10 µM unless noted 25.2% | OVCAR-3 ovarian; 10 µM unless noted 14.2% | HS 578T breast; 10 µM unless noted 22% | NCI/ADR-RES ovarian; 10 µM unless noted 50.7%

CC(C)(C)OC(=O)N1CCC2(CC1)Oc1ccccc1[C@H]1CC(c3ccc(Br)cc3)=NN12
inactive: RPMI-8226 leukemia; 10 µM unless noted 56.2% | OVCAR-8 ovarian; 10 µM unless noted 83.3% | OVCAR-5 ovarian; 10 µM unless noted 122% | OVCAR-4 ovarian; 10 µM unless noted 65% | SK-OV-3 ovarian; 10 µM unless noted 79.1% | IGROV1 ovarian; 10 µM unless noted 58.7% | OVCAR-3 ovarian; 10 µM unless noted 77.1% | HS 578T breast; 10 µM unless noted 91.5% | NCI/ADR-RES ovarian; 10 µM unless noted 83.7%

COc1cc(/C=C/C(=O)c2cnn(-c3cc(=O)[nH]c4ccc(Cl)cc34)c2C)cc(OC)c1OC
inactive: OVCAR-4 ovarian; 10 µM unless noted 17.7% | HS 578T breast; 10 µM unless noted 23.9%
active: SR leukemia -11.6% | RPMI-8226 leukemia; 10 µM unless noted -31.7% | OVCAR-8 ovarian; 10 µM unless noted -0.426% | SK-OV-3 ovarian; 10 µM unless noted -6.03% | IGROV1 ovarian; 10 µM unless noted -35.3% | OVCAR-3 ovarian; 10 µM unless noted -61.7% | NCI/ADR-RES ovarian; 10 µM unless noted -20.3%

CC(=O)c1c2c(c3ccc4c5ccccc5ccc4n13)C(=O)c1ccccc1C2=O
inactive: SR leukemia 77.4% | RPMI-8226 leukemia; 10 µM unless noted 101% | OVCAR-8 ovarian; 10 µM unless noted 89.2% | OVCAR-4 ovarian; 10 µM unless noted 85.4% | SK-OV-3 ovarian; 10 µM unless noted 97.1% | IGROV1 ovarian; 10 µM unless noted 84.5% | OVCAR-3 ovarian; 10 µM unless noted 108% | HS 578T breast; 10 µM unless noted 82.2% | NCI/ADR-RES ovarian; 10 µM unless noted 96.3%

O=C(Cn1c(-c2ccccc2)nc2ccccc21)N=Nc1c(O)[nH]c2ccc(Cl)cc12
active: SR leukemia -14.7% | OVCAR-8 ovarian; 10 µM unless noted -26.3% | OVCAR-4 ovarian; 10 µM unless noted -44.4% | SK-OV-3 ovarian; 10 µM unless noted -6.33% | IGROV1 ovarian; 10 µM unless noted 9.94% | OVCAR-3 ovarian; 10 µM unless noted 1.02% | HS 578T breast; 10 µM unless noted -16.2% | NCI/ADR-RES ovarian; 10 µM unless noted -43.2%
inactive: RPMI-8226 leukemia; 10 µM unless noted 20.4%

CC(C)C[C@H](NC(=O)CNC(=O)C[C@H]1O[C@@H]2OC3(C)CC[C@H]4[C@H](C)CC[C@@H]([C@H]1C)[C@@]24O3)B(O)O
inactive: OVCAR-4 ovarian; 10 µM unless noted 18.9% | SK-OV-3 ovarian; 10 µM unless noted 25.7% | IGROV1 ovarian; 10 µM unless noted 10.7% | NCI/ADR-RES ovarian; 10 µM unless noted 92.6%
active: SR leukemia 9.06% | RPMI-8226 leukemia; 10 µM unless noted -11% | OVCAR-8 ovarian; 10 µM unless noted 4.17% | OVCAR-3 ovarian; 10 µM unless noted -33.1% | HS 578T breast; 10 µM unless noted -5.03%

Fc1ccccc1CNc1nc(SCCN2CCOCC2)nc2c1cnn2CC(Cl)c1ccc(Br)cc1 (configuration not stated)
inactive: OVCAR-8 ovarian; 10 µM unless noted 43.8% | OVCAR-4 ovarian; 10 µM unless noted 45% | SK-OV-3 ovarian; 10 µM unless noted 58.3% | IGROV1 ovarian; 10 µM unless noted 73.7% | OVCAR-3 ovarian; 10 µM unless noted 66.7% | HS 578T breast; 10 µM unless noted 17% | NCI/ADR-RES ovarian; 10 µM unless noted 33.5%
active: SR leukemia -3.85% | RPMI-8226 leukemia; 10 µM unless noted -6.83%

COc1cc(NC(=O)CSc2nnc(-c3ccc(-c4nc5ccc(Cl)cc5[nH]4)cc3)o2)cc(OC)c1OC
inactive: SR leukemia 35.7% | RPMI-8226 leukemia; 10 µM unless noted 25% | OVCAR-8 ovarian; 10 µM unless noted 62.6% | OVCAR-4 ovarian; 10 µM unless noted 64.8% | SK-OV-3 ovarian; 10 µM unless noted 109% | IGROV1 ovarian; 10 µM unless noted 52.7% | OVCAR-3 ovarian; 10 µM unless noted 21.7% | HS 578T breast; 10 µM unless noted 53.3% | NCI/ADR-RES ovarian; 10 µM unless noted 63.6%

O=C1NC(=NC23CC4CC(CC(C4)C2)C3)N/C1=C\c1ccc2ncccc2c1
inactive: OVCAR-5 ovarian; 10 µM unless noted 45.7%
active: RPMI-8226 leukemia; 10 µM unless noted -31.1% | OVCAR-8 ovarian; 10 µM unless noted 5.28% | OVCAR-4 ovarian; 10 µM unless noted -14.4% | SK-OV-3 ovarian; 10 µM unless noted -57.4% | IGROV1 ovarian; 10 µM unless noted 8.97% | OVCAR-3 ovarian; 10 µM unless noted -55.3% | HS 578T breast; 10 µM unless noted -15.3% | NCI/ADR-RES ovarian; 10 µM unless noted -28.7%

CC/C(=C(\c1ccc(O)cc1)c1ccc(OCCNC)cc1)c1ccccc1
inactive: RPMI-8226 leukemia; 1 µM 100% | RPMI-8226 leukemia; 10 µM 86.1% | OVCAR-8 ovarian; 1 µM 104% | OVCAR-8 ovarian; 10 µM 97.3% | OVCAR-5 ovarian; 1 µM 97.8% | OVCAR-5 ovarian; 10 µM 106% | OVCAR-4 ovarian; 1 µM 111% | OVCAR-4 ovarian; 10 µM 88.7% | SK-OV-3 ovarian; 1 µM 84.4% | SK-OV-3 ovarian; 10 µM 92.7% | OVCAR-3 ovarian; 1 µM 115% | OVCAR-3 ovarian; 10 µM 85.4% | HS 578T breast; 1 µM 94.8% | HS 578T breast; 10 µM 80.5% | NCI/ADR-RES ovarian; 1 µM 103% | NCI/ADR-RES ovarian; 10 µM 91.1%

COc1cc(/C=N/NC(=O)c2ccc(OCc3nc4ccc(C)cc4[nH]3)cc2)cc(OC)c1OC
inactive: OVCAR-4 ovarian; 10 µM unless noted 71.9% | SK-OV-3 ovarian; 10 µM unless noted 106% | IGROV1 ovarian; 10 µM unless noted 50.5% | OVCAR-3 ovarian; 10 µM unless noted 29.5% | HS 578T breast; 10 µM unless noted 63.1% | NCI/ADR-RES ovarian; 10 µM unless noted 91.6%
active: SR leukemia 0.64% | RPMI-8226 leukemia; 10 µM unless noted 7.31% | OVCAR-8 ovarian; 10 µM unless noted -30.8%
